Growth data for nine compounds are collected here from PubChem BioAssay (NCI).

What all share (assay): NCI-60 one-dose screen, 48 h (100 = growth as untreated, 0 = no growth, -100 = all killed)
Common to all, as to conditions: 10 µM unless noted

For assay [1], the system named is HCT-15 colon.
Assay [2] relates to HT29 colon.
Assay [3] concerns SNB-75 CNS.
The test system of assay [4] is SNB-19 CNS.
Assay [5] has as its system U251 CNS.
The test system of assay [6] is PC-3 prostate.
Assay [7] concerns SK-MEL-5 melanoma.
Assay [8] concerns UACC-62 melanoma.
The subject of assay [9] is SK-MEL-28 melanoma.
Assay [10] has as its system SK-MEL-2 melanoma.
In assay [11] the test system is EKVX NSCLC.
Assay [12] deals with SN12C renal.
The subject of assay [13] is UO-31 renal.
In assay [14] the test system is TK-10 renal.
The subject of assay [15] is ACHN renal.
Assay [16] relates to CAKI-1 renal.
Assay [17] deals with A498 renal.
Assay [18] concerns CCRF-CEM leukemia.
Assay [19] concerns MOLT-4 leukemia.
The test system of assay [20] is LOX IMVI melanoma.

About 83,000 compounds went through this panel and 20% of them were active in at least one assay; those are over-represented in the sample as a whole.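 Cell lines were cultured in 96-well plates, exposed to a single compound concentration, and assessed for percent growth 48 hours later.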 Values without a mark were called inactive. Calls of active or inactive are those of the source. Rule for the calls: active = growth percent below 10; inactive = the rest.

With `CCCSc1nc2ccc(C)cc2cc1/C=[N+](\[O-])c1ccccc1`, the growth was 11.5% in assay [1]; 10% (active) in assay [2]; 21.4% in assay [3]; 37.2% in [4]; 12.8% in [5]; 23.1% in assay [6]. Further, the growth was 27.6% in assay [7]; 31.3% in [8]; 48.3% in [9]; 68.8% in [10]; 80.6% in [11]; 26.1% in [12]. Moreover, the growth in [13] is 44.7%; in [14], 89.5%; in [15] it was 49.2%; in assay [16] it was 70.5%; in assay [17] it was 74.6%; in assay [18], 11.2%. Further, the growth in assay [19] is 27.2%.
With `O=C(/C=C/c1sc(Cl)nc1Cl)c1ccccc1`, the growth in assay [1] is 30.4%; in assay [2] it was 88.6%; in assay [3], 86.5%; in assay [4], 96%; in assay [5], 69.9%; in assay [6], 84.8%. Besides, the growth was 102% in assay [7]; 93.5% in assay [8]; 95.4% in [9]; 104% in assay [10]; 101% in assay [11]; 44.8% in assay [12]. In addition, the growth in assay [13] is 90.7%; in assay [14], 111%; in assay [15], 46.9%; in assay [16], 93.1%; in assay [17] it was 100%; in assay [18], 34.9%. The growth in [19] was 32.3%.
For `CNc1nc2c(s1)C(c1cc(F)ccc1F)CC(=O)N2` (configuration not stated), the growth was 42% in assay [1]; 82.4% in assay [2]; 32.4% in assay [3]; 72.2% in [4]; 67.6% in assay [5]; 81.1% in assay [6]. In addition, the growth in assay [7] is 64.5%; in assay [8] it was 50.1%; in [9], 69.6%; in assay [10] it was 61.3%; in [11], 97.8%; in assay [12] it was 71%. Moreover, the growth was 63.9% in assay [13]; 17% in [14]; 87.8% in [15]; 51.5% in [16]; 34.4% in assay [17]; 40% in assay [18]. Further, the growth in [19] was 37.3%.
For the compound `NCCCNc1nc2ccccc2c2c(=O)c3cc(OC(F)(F)F)ccc3sc12`, the growth was -78.1% (active) in [1]; -32.9% (active) in assay [2]; 58.6% in assay [3]; 7.57% (active) in assay [4]; -63% (active) in [5]; 42.9% in assay [6]. Moreover, the growth in assay [7] is 59.9%; in assay [8], 88.9%; in assay [20] it was -97.3% (active); in assay [10] it was 89.3%; in assay [11] it was 67.9%; in assay [12], 41.3%. Moreover, the growth in assay [13] was 33.8%; in assay [14], 64.7%; in assay [15] it was -22.8% (active); in assay [16], -72.7% (active); in assay [17], 21.4%; in [18] it was -2.58% (active). The growth in assay [19] is -39.5% (active).
With `CC(=O)Oc1ccccc1C(=O)N=C1[Se]CCCN1C(=O)c1ccccc1OC(C)=O`, the growth in assay [1] was 21.5%; in assay [2] it was 95.5%; in assay [3], -28.9% (active); in assay [4], -55.1% (active); in assay [5], 23.4%; in [6] it was 19.6%. Further, the growth in assay [7] was 74.8%; in assay [8], 73.6%; in [9], 18.5%; in assay [10], 91.4%; in assay [11] it was 75.7%; in assay [12], -15.2% (active). For the same compound, the growth in assay [13] is -55.8% (active); in [14], 6.56% (active); in assay [15] it was 20.8%; in assay [16], 52.5%; in assay [17], 68.6%; in assay [18], 22.1%. In addition, the growth in assay [19] is 9.25% (active).
Take `O=CN1N=C(c2ccc(Nc3ccnc4cc(Cl)ccc34)cc2)CC1c1ccccc1` (configuration not stated): the growth was 15.4% in assay [1]; 11.6% in assay [2]; 56.4% in assay [3]; 52.8% in assay [4]; 34.5% in [5]; 42.4% in assay [6]. Moreover, the growth in [7] was 1.49% (active); in [8] it was 38.4%; in assay [9], 44.4%; in assay [10], 32.6%; in [11] it was 46.2%; in assay [12], 53.8%. In addition, the growth in [13] is 24.1%; in assay [14], 59.7%; in assay [15] it was 33.4%; in assay [16], 38.2%; in [17], 21.2%; in [18], 15%. In addition, the growth in assay [19] was 13.8%.
As for `COc1ccc(-c2conc2-c2ccccc2)cc1`, the growth in assay [1] was 17.9%; in [2] it was 53.1%; in assay [3], -12.4% (active); in assay [4], 30.1%; in assay [5] it was 20.9%; in [6] it was 20%. Moreover, the growth in [7] was 22.4%; in [8], 17.8%; in [20], 38.8%; in assay [10] it was 41.6%; in assay [11], 52.7%; in assay [12], 33.2%. Moreover, the growth in assay [13] is 45.2%; in assay [14], 6.72% (active); in [15], 36.5%; in assay [16], 33.5%; in assay [17], -14% (active); in assay [18] it was 25.7%. For the same compound, the growth in [19] is 34.4%.
On to `CN1CCN(Cc2ccc(NC(=O)c3cncc(C#Cc4cnccc4C#N)c3)cc2C(F)(F)F)CC1`, for which the growth is 55% in assay [1]; 27.5% in assay [2]; 122% in assay [3]; 102% in assay [4]; 77.3% in assay [5]; 91.7% in [6]. Further, the growth in assay [7] is 54%; in assay [8] it was 41.5%; in assay [20], 12.4%; in assay [10], 52%; in assay [11], 66.4%; in assay [12], 60.5%. The growth in assay [14] was 108%; in [15], 66.8%; in [17] it was 84.9%; in assay [19], 66.1%.
`COc1ccc(C(=O)N=Nc2c(O)n(C)c3ccccc23)cc1`: the growth in assay [1] was 91.6%; in assay [2], 103%; in assay [3] it was 91.6%; in assay [4], 87.3%; in assay [5] it was 98.5%; in [6], 90.9%. Further, the growth in [7] is 89.1%; in [8] it was 90.6%; in assay [20] it was 81.8%; in assay [10], 114%; in assay [11], 77%; in [12] it was 94.5%. Further, the growth is 69.3% in assay [13]; 146% in assay [14]; 91.4% in [15]; 82.3% in assay [16]; 94.2% in [18]; 99.9% in assay [19].
